Sampled rows, rich in hits. Any-hit rate of the full collection: about 6.5%.
Lassa entry inh: qHTS for Inhibitors of binding or entry into cells for Lassa Virus; Lassa virus pseudotype entry inhibition, cell reporter; Potency, µM (highest dose often 37.9 µM), most hits filed as inhibitors; 300,000 compounds, 1.2% hits; AID 540256, 2011; calls by dose curve; tested in HEK293 cells; also: nearly all actives have a fitted effect of over 50% in size
VACV Venus inh: qHTS for Stage-Specific Inhibitors of Vaccinia Orthopoxvirus: Venus Reporter Primary qHTS. Potency, µM (doses to about 36.5 µM), most hits filed as inhibitors. Vaccinia virus Venus reporter expression, fluorescence. 330,000 compounds, 0.46% hits. AID 720580, 2013; calls by dose curve; tested in A549 cells; also: nearly all actives have a fitted effect of over 30% in size
HCMV inh: qHTS Assay for inhibitors of the human cytomegalovirus (HCMV); HFF cells, HCMV-luciferase reporter, 72 h; active compounds read low; activity change, negative = inhibition, % at 57.5 µM; 410,000 compounds, 4.5% hits; in the data active = activity change below about -60%; inconclusive = no clear call, values can overlap the other calls; inactive = above about -39%
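Inhibition of viral replication was scored as loss of reporter luminescence in HFFs infected with HCMV-luciferase (MOI 1 PFU/cell) for 72 h; compounds tested at 2 doses, normalized to buffer and Salinomycin controls.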
Marburg entry inh: qHTS for inhibitors of binding or entry into cells for Marburg Virus | Marburg virus pseudotyped entry inhibition, cell reporter | Potency, µM (doses to about 37.8 µM), most hits filed as inhibitors | 300,000 compounds, 1.8% hits; calls by dose curve; tested in HEK293 cells
FMDV antiviral: High Throughput Screening for Foot and Mouth Disease Virus Antivirals | FMDV antiviral cell-based qHTS | Potency, µM (doses to about 57.9 µM), hits mostly inhibitors | 410,000 compounds, 1.2% hits; calls by dose curve; tested in HEK293T cells; also: read-out not given here; nearly all actives have a fitted effect of over 45% in size
VACV mCherry inh: qHTS for Stage-Specific Inhibitors of Vaccinia Orthopoxvirus: mCherry Reporter Primary qHTS | Vaccinia virus mCherry reporter infection, fluorescence | Potency, µM (series often up to 36.5 µM), usual class: inhibitors | 310,000 compounds, 0.63% hits; calls by dose curve; tested in A549 cells; also: nearly all actives have a fitted effect of over 35% in size
Of the large screens only hits and unclear results are named; the others gave an inactive call.

CCn1c(CSCc2ccc(C)cc2)nnc1SCC(=O)N1CCN(c2ccccc2)CC1	VACV Venus inh inconclusive, Marburg entry inh inconclusive, FMDV antiviral 22.4µM, VACV mCherry inh inconclusive
Cc1nc(S(=O)(=O)Cc2ccc(Cl)cc2)nc2c1CCC2	HCMV inh inconclusive
CCC(C)NC(=O)Cn1ccc2cc(S(=O)(=O)N3CCCCC3)ccc21 (configuration not stated)	none (no result: Marburg entry inh)
O=C(Nc1ccc2c(c1)CCCN2C(=O)c1cccs1)c1ccccc1C(F)(F)F	Lassa entry inh inconclusive, HCMV inh -71 (no result: Marburg entry inh)
CC1(C)C(C=C(Cl)Cl)C1C(=O)Nc1ccc([N+](=O)[O-])cc1 (configuration not stated)	Lassa entry inh inconclusive, VACV Venus inh 18µM, HCMV inh -96, Marburg entry inh inconclusive, FMDV antiviral inconclusive, VACV mCherry inh inconclusive
CCc1ccc(NC(=O)C2CCCN(S(=O)(=O)c3cccc4nsnc34)C2)cc1 (configuration not stated)	FMDV antiviral inconclusive
CC(C)C(=O)N1CCN(c2ccccc2NC(=O)c2ccc([N+](=O)[O-])o2)CC1	VACV Venus inh inconclusive, HCMV inh -73, VACV mCherry inh 11µM
Cc1ccc(NC(=O)CNc2ccc(Cl)c(Cl)c2)cc1S(=O)(=O)N(C)C	Lassa entry inh inconclusive, VACV Venus inh inconclusive, HCMV inh -72.4, Marburg entry inh inconclusive, FMDV antiviral inconclusive, VACV mCherry inh inconclusive
CCCC(=O)NC(c1ccc(Cl)cc1Cl)c1ccc2cccnc2c1O (configuration not stated)	Lassa entry inh inconclusive, VACV Venus inh inconclusive, HCMV inh -105, Marburg entry inh 2.2µM, VACV mCherry inh inconclusive
CCOC(=O)C1(CCc2ccccc2)CCN(Cc2c(O)cccc2OC)CC1	Lassa entry inh inconclusive, Marburg entry inh inconclusive, FMDV antiviral 31.6µM
CCOc1ccc(CN2C(=O)c3ccccc3Sc3ccc(C(=O)OC)cc32)cc1	Lassa entry inh inconclusive (no result: Marburg entry inh)
COc1ccc(NS(=O)(=O)c2cc(NC(=O)[C@@H](NC(=O)c3ccccc3)C(C)C)ccc2C)cc1	Lassa entry inh inconclusive, HCMV inh -87, Marburg entry inh inconclusive
CC(C)=CCc1c(O)cc2oc3c(CC=C(C)C)c(O)c(O)c(CC=C(C)C)c3c(=O)c2c1O	VACV Venus inh inconclusive, HCMV inh -101, FMDV antiviral 22µM, VACV mCherry inh inconclusive (no result: Lassa entry inh, Marburg entry inh)
COc1cccc(NC(=O)Cn2c(=O)n(-c3ccccc3)c(=O)c3c4c(sc32)CCCC4)c1	none
CCc1ccc(C2=CC(c3cccc(Br)c3)n3nnnc3N2)cc1 (configuration not stated)	HCMV inh -66.3 (no result: Marburg entry inh)
CC(=O)N1c2ccc(S(=O)(=O)N3CCCCC3)cc2CC1C(=O)Nc1ccc(F)cc1C (configuration not stated)	HCMV inh -79, Marburg entry inh inconclusive
Cc1ccc(NC(=O)N2CCc3c([nH]c4ccccc34)C2c2ccccc2F)c(Cl)c1 (configuration not stated)	Lassa entry inh 7.9µM (no result: Marburg entry inh)
CCOC(=O)CCCc1ccc(/C(C)=N/NC(=S)NC)cc1	HCMV inh -95 (no result: Lassa entry inh, VACV Venus inh, VACV mCherry inh)
COC1=C(C)C(O)=C(C(=O)/C=C/c2ccccc2)C(=O)C1(C)C	VACV Venus inh inconclusive, HCMV inh -77, VACV mCherry inh 11µM (no result: Lassa entry inh, Marburg entry inh)
COCc1c(C(=O)NC2CCOC(C)(C)C2)cnn1-c1nccc(-c2cccs2)n1 (configuration not stated)	none (no result: Lassa entry inh, HCMV inh, Marburg entry inh)
CCC(C)(C)c1ccc(Oc2cccc(C(=O)O)c2)cc1	none
CCCCCCCCCCCC(=O)NC(C(=O)OCC)C(O)c1cccc([N+](=O)[O-])c1 (configuration not stated)	Lassa entry inh inconclusive, Marburg entry inh 11.2µM, FMDV antiviral inconclusive
COc1cc(/C=C(\C#N)C(=O)Nc2nnc(C(F)(F)F)s2)ccc1OCc1ccc(C(F)(F)F)cc1C(F)(F)F	Lassa entry inh 14.6µM (no result: VACV Venus inh, HCMV inh, FMDV antiviral, VACV mCherry inh)
O=C1c2[nH]nc(-c3ccc(Br)cc3)c2C(c2cccc(O)c2)N1c1ccc(Cl)cc1 (configuration not stated)	Lassa entry inh inconclusive, VACV Venus inh inconclusive, HCMV inh -105.1, Marburg entry inh inconclusive, FMDV antiviral inconclusive, VACV mCherry inh inconclusive
COc1cc(C2c3cc4c(cc3CC3COC(=O)N32)OCO4)cc(OC)c1OC (configuration not stated)	Lassa entry inh inconclusive, VACV Venus inh inconclusive, HCMV inh -88, Marburg entry inh inconclusive, VACV mCherry inh inconclusive
Brc1ccc(-c2nnc3c4ccccc4nc(N4CCOCC4)n23)cc1	none
CC(c1nnc(Sc2nnnn2-c2ccccc2)n1-c1ccc(F)cc1)N(C)C (configuration not stated)	VACV Venus inh inconclusive, HCMV inh inconclusive, VACV mCherry inh 12.6µM
Fc1ccccc1N1CCN(C2CCN(Cc3c[nH]c4ccccc34)CC2)CC1	Lassa entry inh inconclusive, Marburg entry inh 9.2µM (no result: FMDV antiviral)
CN1CCN(c2nccc3[nH]c(-c4cccc(F)c4)nc23)CC1	none (no result: Lassa entry inh, VACV Venus inh, Marburg entry inh, FMDV antiviral, VACV mCherry inh)
Cc1cc(/C=C2\SC(=S)N(C)C2=O)c(C)n1-c1ccc(O)cc1	HCMV inh -97, FMDV antiviral 0.89µM, VACV mCherry inh inconclusive (no result: Lassa entry inh, Marburg entry inh)
Cc1c(Br)c([N+](=O)[O-])nn1CCCC(=O)N1CCN(c2ccccc2)CC1	Marburg entry inh 12.6µM
CN(c1ccc(C(=O)O)cc1)S(=O)(=O)c1ccccc1	none (no result: VACV mCherry inh)
CC(C)Nc1ncnc2c1ncn2[C@H]1CN(Cc2ccc(-c3ccccc3)cc2)C[C@@H](CO)O1	HCMV inh -65.6, FMDV antiviral inconclusive (no result: Lassa entry inh, Marburg entry inh)
COc1cc(C(=O)Oc2c(CN3CCOCC3)cc(Cl)c3cccnc23)cc(OC)c1OC	VACV Venus inh inconclusive, FMDV antiviral inconclusive, VACV mCherry inh inconclusive (no result: Lassa entry inh, HCMV inh)
CCc1ccc(NC(=S)NC2CCN(Cc3ccccc3)CC2)cc1	Lassa entry inh inconclusive, VACV Venus inh inconclusive, HCMV inh -77.4, Marburg entry inh inconclusive, VACV mCherry inh inconclusive
CCn1cc(C(=O)O)c(=O)c2cc(F)c(N/N=C/c3ccccc3[N+](=O)[O-])cc21	Lassa entry inh inconclusive, HCMV inh -71, FMDV antiviral 20µM
CCOC(=O)COc1ccc2nsnc2c1	VACV Venus inh inconclusive (no result: VACV mCherry inh)
Cc1cc(NC(=O)c2cccc(COc3ccc(Br)cc3)c2)no1	Lassa entry inh 13µM, Marburg entry inh 7.3µM
S=C(NCCc1ccccc1)NC1CCC(NC(=S)NCCc2ccccc2)CC1 (configuration not stated)	Lassa entry inh inconclusive, HCMV inh inconclusive
CC(=O)N1CCc2cc(Br)cc(S(=O)(=O)N3CCC(C(=O)Nc4ccc(C(C)C)cc4)CC3)c21	Lassa entry inh inconclusive, FMDV antiviral inconclusive
COc1cccc(NC(=O)CSc2nccn2C2CCCC2)c1	none (no result: Marburg entry inh)
COc1cccc(/C=C/C(=O)c2ccc3c(c2)OCO3)c1OC	VACV Venus inh inconclusive, VACV mCherry inh 13µM (no result: HCMV inh)
COc1ccc(CN2CCCC(c3nc(-c4ccncc4)ncc3-c3ccccc3)C2)cc1OC (configuration not stated)	none (no result: Lassa entry inh, HCMV inh, Marburg entry inh)
COc1ccccc1C(=O)N(Cc1ccco1)Cc1ccccc1F	HCMV inh inconclusive
CCCS(=O)(=O)c1nc(S(=O)(=O)c2ccc(C)cc2)c(N2CCOCC2)s1	HCMV inh -62.6
C=CCn1c2ccccc2c2nnc(SCCN3CCCCC3)nc21	none (no result: Lassa entry inh, VACV Venus inh, Marburg entry inh, VACV mCherry inh)
NC(=O)Nc1cccc2ccccc12	none
